Bioassay records deposited in PubChem by several laboratories.
aSyn UTR inh – MLPCN primary screen, SNCA 5' untranslated region; alpha-synuclein 5'UTR reporter, inhibitor activity; inhibition, % (tested at 7.5 µM); 300,000 tested, 0.82% active; AID 1813; in the data active = inhibition above about 60%; inconclusive = no clear call, values can overlap the other calls;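 also: H4 neuroglioblastoma cells stably carrying SNCA 5'UTR luciferase fusion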
Wee1 degr inh – blocks degradation of human Wee1 kinase; P30291; HeLa Luc-Wee1K328M stability, luciferase luminescence; 100% = proteasome inhibitor MG132 effect; 220,000 tested, 1.2% active; reporter increase, % at 5 µM;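 active = activation above the mean of all tested compounds plus 3 SD, set per screening run, cut at about 8.8% in these data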;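 also: cells exposed to compound for 20 h before luminescence read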
Target sequence (P30291 whole entry K328M): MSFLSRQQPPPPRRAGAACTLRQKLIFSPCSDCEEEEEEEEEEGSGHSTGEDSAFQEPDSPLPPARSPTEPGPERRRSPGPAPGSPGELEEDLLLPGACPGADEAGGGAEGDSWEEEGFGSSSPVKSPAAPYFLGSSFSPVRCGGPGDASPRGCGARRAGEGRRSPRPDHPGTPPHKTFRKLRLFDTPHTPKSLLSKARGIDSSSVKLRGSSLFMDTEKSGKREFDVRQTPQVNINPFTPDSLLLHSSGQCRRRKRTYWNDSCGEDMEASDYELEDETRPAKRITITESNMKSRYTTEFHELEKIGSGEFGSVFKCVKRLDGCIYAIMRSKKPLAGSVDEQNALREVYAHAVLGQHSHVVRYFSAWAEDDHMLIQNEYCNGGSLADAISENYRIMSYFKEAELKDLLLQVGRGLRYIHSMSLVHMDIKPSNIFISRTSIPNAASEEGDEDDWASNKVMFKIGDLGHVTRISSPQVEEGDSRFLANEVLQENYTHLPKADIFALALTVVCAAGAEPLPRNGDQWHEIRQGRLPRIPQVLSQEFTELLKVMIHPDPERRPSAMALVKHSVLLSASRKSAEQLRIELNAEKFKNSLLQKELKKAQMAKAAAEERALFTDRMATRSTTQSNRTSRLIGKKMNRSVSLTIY
KLF5 inhibitor – suppresses KLF5 promoter-driven expression; DLD-1 KLF5 promoter-luciferase reporter, luminescence; inhibition, % at 5 µM; 290,000 tested, 0.23% active; AID 1700;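 active = inhibition above a per-plate limit of that plate's mean compound inhibition plus 3 SD, cut at about 60% in these data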;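 also: higher means less KLF5 promoter-driven luciferase light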
Platelet DG rel – modulates dense granule release in human platelets | human platelet-rich plasma, SFLLRN dense granule ATP release, luminescence | inhibition, %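 (compounds screened at 7.5 µM in platelet-rich plasma)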 | 300,000 tested, 0.22% active | AID 1663;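 active = mean replicate score, as percent of positive control, at or above 50; inconclusive = mean below 50 but at least one replicate at or above 50; inactive = mean and every replicate below 50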
HIF activator – HIF pathway transcriptional activation; U2OS HRE-luciferase reporter, luminescence; normalized: DMSO 0%, desferrioxamine 100%; activation, % at 7.5 µM (by protocol); AID 1910; 300,000 tested, 0.32% active;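 active = mean activation of at least 10% of the iron chelator positive control signal, with at least half of replicates also reaching 10%; inconclusive = mean and replicate majority disagree about reaching 10%; inactive = mean and most replicates under 10%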
KLF5 inh confirm – KLF5 inhibition, confirmation assay | 610 tested, 79% active | shares compounds with KLF5 inhibitor | inhibition, % at 4 µM | DLD-1 KLF5 promoter firefly luciferase reporter, luminescence;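 active = inhibition above a set limit taken from the earlier primary screen, cut at about 63% in these data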
IEC-6 tox trip – counter-screen for KLF5 inhibitors: cytotoxicity in rat IEC-6 cells; inhibition, % at 4 µM; shares compounds with KLF5 inhibitor; AID 1905; 610 tested, 56% active; IEC-6 rat intestinal cells, viability luminescence; in the data active = inhibition above about 23%;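 also: cells exposed to compounds for 48 hours before viability read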
Of the large screens only hits and unclear results are named; the others gave an inactive call (follow-up assays come after a bar, where shown). Only some compounds are listed: those with a hit (about 2.1% of all), similar ones and a draw of the others.

COC(=O)c1c(C(=O)OC)c(-c2ccc(Br)cc2)n2c1CS(=O)C2 (centres undefined)	none (no result: Wee1 degr inh)
CNC(=S)Nc1ccc(OCc2ccccc2)cc1	none
Cc1ccc(CNC(=O)CC2C(=O)Nc3c2c(=O)n(C)c(=O)n3Cc2ccccc2)cc1 (centres undefined)	none
CCOC(=O)c1sc(NC(=O)c2ccc3ncsc3c2)nc1C	KLF5 inhibitor 94.1 | KLF5 inh confirm 75.2 | IEC-6 tox trip inactive
Cc1nc(-c2ccccc2)[nH]c(=O)c1Oc1ccc(Cl)cc1Cl	none
CC(C)C(O)(C#CCN1CCCCCC1)c1ccccc1 (centres undefined)	none
COc1ccccc1-c1nnc2sc(-c3cnccn3)nn12	none
O=[N+]([O-])c1nn(-c2ccc3c(c2)OCCO3)n(O)c1=Nc1ccccc1	aSyn UTR inh 79.9, KLF5 inhibitor 72.4 | KLF5 inh confirm 81.6 | IEC-6 tox trip inactive
Cc1ccccc1NC(=O)c1c(-c2ccccc2)noc1C	none
CCNC(=S)NNC(=O)c1cc(-c2ccc(OCC)cc2)nc2ccccc12	KLF5 inhibitor 81.1, Platelet DG rel 103.4 | KLF5 inh confirm 79.0 | IEC-6 tox trip inactive
COc1ccc(OC)c(C2C3=C(COC3=O)Nc3cc4c(cc32)OCO4)c1 (centres undefined)	aSyn UTR inh 88.9, KLF5 inhibitor 88.0 | KLF5 inh confirm 91.5 | IEC-6 tox trip 82.3
CCS(=O)(=O)c1ncc(Cl)c(C(=O)Nc2ccc(S(=O)(=O)N(C)c3ccccc3)cc2)n1	aSyn UTR inh 78.0, KLF5 inhibitor 85.0 (no result: Wee1 degr inh) | KLF5 inh confirm inactive | IEC-6 tox trip inactive
Cc1cc(C)c(S(=O)(=O)Nc2ccc3c4c(cccc24)CC3)c(C)c1	aSyn UTR inh 106.0, KLF5 inhibitor 70.5 | KLF5 inh confirm 84.2 | IEC-6 tox trip 56.8
CCOC(=O)c1[nH]c(C)c(C(=O)Nc2cc(Cl)ccc2C)c1C	KLF5 inhibitor 71.8 | KLF5 inh confirm 67.7 | IEC-6 tox trip 61.2
CCOC(=O)N1CCN(C(=O)c2oc3ccc(S(=O)(=O)N4CC(C)CC(C)C4)cc3c2C)CC1 (centres undefined)	none
Cc1nc(-c2ccc(C(=O)Nc3ccccc3F)cc2)cs1	aSyn UTR inh 92.4, KLF5 inhibitor 71.0 | KLF5 inh confirm inactive | IEC-6 tox trip inactive
COc1ccc(S(=O)(=O)N2c3ccccc3OCC2C)cc1 (centres undefined)	KLF5 inhibitor 84.0 | KLF5 inh confirm 79.3 | IEC-6 tox trip 59.5
Cc1cccc(C)c1NC(=O)CNC(=O)c1cn(-c2ccccc2)nc1-c1ccccc1	none (no result: Wee1 degr inh)
O=C(C1CC(=O)N(c2ccc(F)cc2)C1)N1CCC(c2nc3ccccc3[nH]2)CC1 (centres undefined)	none (no result: Wee1 degr inh, KLF5 inhibitor)
Cc1ccc2nc(NC(=O)c3ccccn3)sc2c1	aSyn UTR inh 111.4, KLF5 inhibitor 64.7 | KLF5 inh confirm 86.8 | IEC-6 tox trip 98.1
COc1ccccc1-n1cnnc1SCC(=O)Nc1ncc(Cl)cc1Cl	none
Oc1ccc(Br)cc1/C=N/Nc1ncc(-c2ccccc2)cn1	none
CCN(CC)c1ccc(-c2nn3c(-c4n[nH]c5c4CCC5)nnc3s2)cc1	aSyn UTR inh 72.3, KLF5 inhibitor 72.6 | KLF5 inh confirm 76.5 | IEC-6 tox trip 62.0
CCOC(=O)c1sc(NC(=O)c2cc3ccccc3o2)nc1C	KLF5 inhibitor 81.8 | KLF5 inh confirm 62.3 | IEC-6 tox trip inactive
Cc1ccc(S(=O)(=O)Nc2cc(Cl)c(O)c3ncccc23)cc1	aSyn UTR inh 77.2, KLF5 inhibitor 68.1 (no result: Wee1 degr inh) | KLF5 inh confirm 78.8 | IEC-6 tox trip inactive
COc1ccccc1C1/C(=C(\O)c2ccc3c(c2)OCCO3)C(=O)C(=O)N1CCCn1ccnc1 (centres undefined)	none (no result: Wee1 degr inh)
O=C(Nc1nc2cc3c(cc2s1)OCO3)C1=COCCO1	aSyn UTR inh 94.5, KLF5 inhibitor 77.8 | KLF5 inh confirm inactive | IEC-6 tox trip inactive
CCc1ccc(NC(=O)C2CCN(S(=O)(=O)c3ccc4[nH]c(=O)ccc4c3)CC2)cc1	none (no result: Wee1 degr inh)
COc1cccc(N2CCN(C(=S)NCCc3ccccc3)CC2)c1	none
O=C(CSc1n[nH]c(-c2ccccn2)n1)Nc1ccc(Cl)cc1	aSyn UTR inh 73.6, KLF5 inhibitor 72.6 (no result: Wee1 degr inh) | KLF5 inh confirm 62.9 | IEC-6 tox trip inactive
COc1ccc(C(=O)O/N=C2\C(=O)N(C)c3ccccc32)cc1	none (no result: Wee1 degr inh, KLF5 inhibitor)
CN(C)CCNC(=O)C(c1ccccc1)c1ccccc1	none
COc1ccc(N(C(=O)c2ccccc2C)S(=O)(=O)c2cccs2)cc1	KLF5 inhibitor 66.0 | KLF5 inh confirm 76.3 | IEC-6 tox trip 61.6
COc1ccc2nc(NC(=O)c3ccc(NC(=O)C4CCCO4)cc3)sc2c1 (centres undefined)	none (no result: Wee1 degr inh)
CC(=O)Nc1cccc(C(=O)OCC(=O)Nc2ccc(Cl)cn2)c1	none (no result: Wee1 degr inh, KLF5 inhibitor)
CCO[C@@H]1OC(C(=O)N2CCCCCCC2)=C[C@H](c2cn(C(C)=O)c3ccccc23)[C@H]1CCCO	none
COc1ccc(-c2nsc3c(N4CCCCC4C)ncnc23)cc1 (centres undefined)	aSyn UTR inh 89.8, KLF5 inhibitor 75.6 | KLF5 inh confirm 91.6 | IEC-6 tox trip inactive
Oc1ccc(-c2nc(-c3ccc(O)c(O)c3)cs2)cc1	KLF5 inhibitor 68.9 | KLF5 inh confirm inactive | IEC-6 tox trip inactive
COc1cccc(C(=O)Nc2sc3c(c2C#N)CCN(C(C)=O)C3)c1	KLF5 inhibitor 73.5 | KLF5 inh confirm 79.0 | IEC-6 tox trip 56.0
COc1ccc(Cc2nnc(N/N=C/c3ccc(O)cc3)[nH]c2=O)cc1OC	aSyn UTR inh 82.2, KLF5 inhibitor 65.5 | KLF5 inh confirm 106.2 | IEC-6 tox trip inactive
O=C(Nc1nc2cc3c(cc2s1)OCCO3)c1ccco1	aSyn UTR inh 65.6, KLF5 inhibitor 86.3 (no result: Wee1 degr inh) | KLF5 inh confirm 81.4 | IEC-6 tox trip inactive
CCCCCCCNC(=O)C1(CC2CC(c3ccc(Cl)cc3)=NO2)CCN(C(=O)C2(C)CC2)CC1 (centres undefined)	none (no result: Wee1 degr inh)
Cc1nc(-c2ccc(NC(=O)c3ccco3)cc2)cs1	aSyn UTR inh inconclusive, KLF5 inhibitor 87.4 (no result: Wee1 degr inh) | KLF5 inh confirm 77.8 | IEC-6 tox trip inactive
O=C(Cc1ccccc1)N1CCc2ccccc21	none
O=c1[nH]cnc2c1ncn2[C@@H]1O[C@H](CO)[C@@H](O)[C@H]1O	none
CCOc1ccc(NC(=O)c2cc(OC)nc3ccccc23)cc1	aSyn UTR inh 83.0, KLF5 inhibitor 66.0 (no result: Wee1 degr inh) | KLF5 inh confirm 82.3 | IEC-6 tox trip 62.6
CCOc1ccc(OCc2ccc(C(=O)Nc3cccnc3)o2)cc1	none
Cc1cc(C)c2nc(NC(=O)c3ccc(OCC4CCCO4)cc3)sc2c1 (centres undefined)	KLF5 inhibitor 96.9 | KLF5 inh confirm 99.4 | IEC-6 tox trip inactive
Cc1ccc2nc(NC(=O)c3ccc(OCC4CCCO4)cc3)sc2c1 (centres undefined)	KLF5 inhibitor 67.7 | KLF5 inh confirm inactive | IEC-6 tox trip inactive
O=C(O)CCCC(=O)N1N=C(c2ccccc2)CC1c1ccc2nccnc2c1 (centres undefined)	none
O=C1[C@@H]2Cc3c([nH]c4ccccc34)C(c3ccc([N+](=O)[O-])cc3)N2C(=O)CN1C1CC1 (some centres undefined)	KLF5 inhibitor 69.1 (no result: Wee1 degr inh) | KLF5 inh confirm 75.2 | IEC-6 tox trip 44.8
